Screens from PubChem BioAssay.
LANA DNA inh: blocks KSHV LANA C-terminal domain binding to DNA. inhibition, % at 9 µM. 340,000 tested, 0.078% active. MBP-C-LANA/FAM-LBS DNA binding, fluorescence polarization;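 active = highest replicate inhibition at or above 60% at 9 µM, even if other replicates fall short; inactive = all replicates below 60% inhibition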
BCLXL inh: Bcl-xL (human) inhibition. GST-Bcl-xL / FITC-Bim BH3 peptide fluorescence polarization. Q07817. AID 2129. 320,000 tested, 0.7% active. inhibition, % at 10.9 µM;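 active = inhibition above the mean of all tested compounds plus 3 SD, cutoff set per campaign, cut at about 30% in these data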;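 note: inhibitors lower millipolarization by displacing the labeled peptide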
eLon inh: inhibits E. coli Lon protease; inhibition, % at 7.94 µM; 360,000 tested, 0.42% active; P0A9M0; purified E. coli Lon protease, fluorescence polarization; in the data active = inhibition above about 13%, passing the limit was not always enough
Target sequence (P0A9M0 whole entry, looked up): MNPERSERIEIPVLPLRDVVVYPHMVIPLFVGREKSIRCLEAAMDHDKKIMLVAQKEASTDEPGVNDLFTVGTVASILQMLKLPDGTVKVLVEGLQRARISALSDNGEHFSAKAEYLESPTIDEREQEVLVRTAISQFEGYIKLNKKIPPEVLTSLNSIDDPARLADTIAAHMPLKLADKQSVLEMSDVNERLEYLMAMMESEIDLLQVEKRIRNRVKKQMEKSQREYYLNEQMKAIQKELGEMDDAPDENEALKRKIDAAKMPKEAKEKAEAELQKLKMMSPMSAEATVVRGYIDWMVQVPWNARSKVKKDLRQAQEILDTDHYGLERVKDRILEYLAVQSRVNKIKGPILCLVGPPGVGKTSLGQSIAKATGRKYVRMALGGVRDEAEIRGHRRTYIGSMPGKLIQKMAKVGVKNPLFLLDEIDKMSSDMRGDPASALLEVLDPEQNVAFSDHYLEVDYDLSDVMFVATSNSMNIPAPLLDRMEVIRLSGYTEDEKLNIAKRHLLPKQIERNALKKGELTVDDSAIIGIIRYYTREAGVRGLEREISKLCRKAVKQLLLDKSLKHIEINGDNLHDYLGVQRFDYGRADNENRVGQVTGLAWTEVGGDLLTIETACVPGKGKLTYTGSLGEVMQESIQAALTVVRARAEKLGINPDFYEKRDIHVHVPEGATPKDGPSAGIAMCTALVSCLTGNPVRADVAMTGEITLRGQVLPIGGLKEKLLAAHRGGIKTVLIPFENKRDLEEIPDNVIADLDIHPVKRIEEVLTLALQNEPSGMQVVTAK
Keap1 Nrf2 FP: inhibitors of human Keap1-Nrf2 protein-protein interaction. Q14145. Keap1 Kelch-Nrf2 peptide fluorescence polarization, 1536-well. inhibition, % at 9.4 µM. 340,000 tested, 0.15% active. AID 504523; in the data active = inhibition above about 12%; inconclusive = no clear call, values can overlap the other calls; inactive = below about 7.3%;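 note: human Keap1 Kelch domain with fluorescein labeled Nrf2 9mer peptide probe; higher means more block of Keap1 binding to Nrf2 peptide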
MEX-5 binding: C. elegans MEX-5 TCR-2 RNA binding activity; AID 1832; 300,000 tested, 0.38% active; Q9XUB2; MEX-5/FITC-TCR2 RNA binding, fluorescence polarization; active compounds read low; activity score (negative = inhibition of binding), % at 10 µM;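 active = inhibition past about -25% in most replicates, and total fluorescence under double the plate's negative control median, limit read from the data; inconclusive = replicates evenly split on the limit, or fluorescence at least double controls; inactive = too little inhibition in most replicates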
GLD-1 RNA inh: GLD-1-TGE RNA interaction inhibition (C. elegans); Q17339; purified GLD-1 + fluorescein TGE RNA, fluorescence polarization; inhibition, % at 5.96 µM; 320,000 tested, 0.44% active;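 active = percent inhibition above a per-plate cutoff, the plate mean of test compounds plus 3 SD, cut at about 30% in these data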
Of the large screens only hits and unclear results are named; the others gave an inactive call. Compounds with a hit are over-represented: about 1.2% of the library has one in this group of screens.

CCN(Cc1nc2cc(Cl)ccc2c(=O)[nH]1)C(=O)CN1C(=O)NC2(CCCCC2C)C1=O (stereo not given)	none (no result: BCLXL inh, MEX-5 binding, GLD-1 RNA inh)
COc1ccc(/C=C/c2nc3sc4c(c3c(=O)o2)CCC4)cc1	MEX-5 binding -30
Oc1c(Br)cc(/C=N/n2c(-c3ccccc3)n[nH]c2=S)c(O)c1Br	Keap1 Nrf2 FP 24 (no result: BCLXL inh, GLD-1 RNA inh)
COc1ccc(NS(=O)(=O)c2ccc(Br)cc2)cn1	none
COc1cccc2c1C(=O)c1ccc3ccccc3c1C2=O	none
Cc1cc(C(F)(F)F)c(C#N)c(SCC(=O)Nc2nc3ccccc3s2)n1	BCLXL inh 37
CCOC(=O)CN(C(=O)CNC(=O)c1ccco1)C(C(=O)NC1CCCCC1)c1cccs1 (stereo not given)	BCLXL inh 52
Cc1ccc(-c2ccc(/C=C(\C#N)C(=O)Nc3cc(C)nn3-c3ccccc3)o2)cc1	BCLXL inh 123, MEX-5 binding inconclusive, GLD-1 RNA inh 120 (no result: LANA DNA inh, eLon inh, Keap1 Nrf2 FP)
Nc1c(C=C2C=CC(=O)C=C2)c(=O)nc2sc(CC(=O)N3CCCCC3)nn12	none
O=C(CN1CCCC1)Nc1cccc(Cl)c1	none
COc1ccccc1CN(C)C(=O)CN1CCN(S(=O)(=O)c2ccc3c(c2)OCCCO3)CC1	none (no result: MEX-5 binding)
CCOC(=O)CC(=O)CSC1=C(C#N)C(c2ccccc2OC)CC(=O)N1 (stereo not given)	BCLXL inh 31
Cc1ccc(S(=O)(=O)N2CCN(C(=O)CN3C(=O)c4ccccc4C3=O)CC2)c(C)c1	none (no result: MEX-5 binding)
COc1ccc(N(C(=O)c2cccnc2)S(=O)(=O)c2ccc(Cl)cc2)cc1	none
Cc1ccc(C2OC34CCCCCC3C(C#N)(C(=N)O4)C2(C#N)C#N)cc1 (stereo not given)	none
CN(CCOc1ccccc1)C(=O)c1ccc(Cl)c(S(=O)(=O)N2CCCCC2)c1	none (no result: MEX-5 binding)
CCN(CC)C(=O)CSc1ncnc2c(-c3cccs3)nsc12	BCLXL inh 35 (no result: MEX-5 binding)
CCOC(=O)c1cc(C#N)c(SCC(N)=O)[nH]c1=O	BCLXL inh 38.4
Cc1[nH]c(C)c(C(=O)/C=C/c2ccc([N+](=O)[O-])cc2)c1C	none
COc1ccc(N2C(=O)C(Cl)=C(Nc3ccccc3O)C2=O)cc1	MEX-5 binding -34
Cc1cc(=O)cc(C)n1-c1ccccc1N	none
CC1C(=O)NN=C1C(=O)N/N=C/c1ccco1 (stereo not given)	MEX-5 binding -26
Cc1ccc(S(=O)(=O)Nc2ccccc2F)cc1C(=O)NNC(=O)c1ccccc1O	MEX-5 binding -37
COc1ccccc1C(=O)COC(=O)C1CCN(S(=O)(=O)c2ccccc2)CC1	none (no result: LANA DNA inh, BCLXL inh, Keap1 Nrf2 FP, MEX-5 binding, GLD-1 RNA inh)
CC1=C(C(=O)OCc2ccccc2)C(c2ccccc2[N+](=O)[O-])NC(=O)N1C (stereo not given)	MEX-5 binding -39
CCOC(=O)C1CCCN(C(=O)CNC(=O)c2ccc(Br)o2)C1 (stereo not given)	none (no result: BCLXL inh, MEX-5 binding)
c1ccc(Nc2c(-c3ccco3)nc3ccccn23)cc1	none
CC1=Nc2ccccc2/C1=C\c1nc(-c2ccc(C(F)(F)F)cc2)oc1O	BCLXL inh 60 (no result: MEX-5 binding)
COc1ccc(-c2cn[nH]c2-c2ccc(OCC(=O)NN)cc2O)cc1OC	MEX-5 binding -46
O=C(N/N=C1\C(=O)c2cccc3cccc1c23)c1ccc(O)cc1	none
CC(C)CSC1=NSC2=NC(=O)/C(=C\c3coc4ccccc4c3=O)C(=N)N12	BCLXL inh 79.6, MEX-5 binding inconclusive
CCN(c1ccccc1)S(=O)(=O)c1cccc(C(=O)N(C)CC(=O)Nc2ccc(F)c(F)c2F)c1	none (no result: BCLXL inh, MEX-5 binding, GLD-1 RNA inh)
CC(=O)c1cn(N2CCCCC2)c(=O)[nH]c1=O	none
O=S(=O)([N-]c1nc2ccccc2nc1-[n+]1ccc(CCCc2ccccc2)cc1)c1cccs1	MEX-5 binding -28.9
OC(c1ccc(F)c(F)c1)c1ncc(-c2ccc(F)cc2)[nH]1 (stereo not given)	none (no result: LANA DNA inh, BCLXL inh, Keap1 Nrf2 FP, MEX-5 binding, GLD-1 RNA inh)
Oc1[nH]c2ccccc2c1N=Nc1ccc(F)cc1	MEX-5 binding -62
CCCCC1=CC2=C(c3ccco3)C(=O)C(C)(OC(=O)c3ccc(OC)cc3)C(=O)C2=CN1CCCN(CC)CC (stereo not given)	BCLXL inh 49, GLD-1 RNA inh 34
O=C(O)Cc1ccc(N=Nc2c(O)c(C(=O)O)cc3ccccc23)cc1	LANA DNA inh 92
CCn1c(=N)n(CC(O)c2ccco2)c2ccccc21 (stereo not given)	none
NS(=O)(=O)c1ccc(N=Nc2c(=O)[nH]n3c(=O)c4c([nH]c23)CCCC4)cc1	MEX-5 binding -83
O=c1cc(C2CCCCC2)[nH]c(=O)[nH]1	none (no result: BCLXL inh, MEX-5 binding, GLD-1 RNA inh)
O=C(O)C1Nc2c(cccc2C(F)(F)F)C2C=CCC12 (stereo not given)	MEX-5 binding -29 (no result: LANA DNA inh, BCLXL inh, eLon inh, Keap1 Nrf2 FP, GLD-1 RNA inh)
CN(C)C(CNC(=O)c1cccc(S(=O)(=O)N2CCN(c3ccc(F)cc3)CC2)c1)c1ccccc1 (stereo not given)	none (no result: BCLXL inh, MEX-5 binding, GLD-1 RNA inh)
CC(C)(C)C1CCC(C(=O)Nc2ccc(N3CCOCC3)cc2N2CCOCC2)CC1 (stereo not given)	none (no result: MEX-5 binding)
CC1=C/C(=C(/c2cc(C)c(O)c(Br)c2)c2ccccc2S(=O)(=O)O)C=C(Br)C1=O	BCLXL inh 41.3
COc1cccc(-n2c(Cc3cc(=O)[nH]c(=O)[nH]3)nnc2SCC(=O)NC2CCCCC2)c1	none (no result: MEX-5 binding)
CCCCC1=CC2=CC(=O)C(C)(OC(=O)CC)C(=O)C2=CN1CCN1CCOCC1 (stereo not given)	BCLXL inh 31 (no result: LANA DNA inh, eLon inh, Keap1 Nrf2 FP)
CC(C)NC(=O)NC(=O)CSc1ccc(S(=O)(=O)N2CCOCC2)cn1	none (no result: BCLXL inh, MEX-5 binding, GLD-1 RNA inh)
O=C(Nc1ccnn1C1CCN(CC2CC=CCC2)CC1)c1ccccc1 (stereo not given)	MEX-5 binding -27 (no result: BCLXL inh, GLD-1 RNA inh)
O=C(NNC(=O)c1ccccc1-n1cccc1)c1ccccc1	none
O=Cc1c(Cl)nc2ccccn2c1=O	BCLXL inh 56
O=C(c1cccs1)[C@@H]1[C@@H]2C(=O)N(Cc3ccc4c(c3)OCO4)C(=O)[C@@H]2C2c3ccccc3C=CN21 (stereo not given in full)	BCLXL inh 48, GLD-1 RNA inh 39 (no result: LANA DNA inh, eLon inh, Keap1 Nrf2 FP)
CC(C)OC(=O)c1c2nc3ccccc3nc2n2c1[nH]c(=O)c1ccccc12	GLD-1 RNA inh 48 (no result: LANA DNA inh, eLon inh, Keap1 Nrf2 FP)
S=C(Nc1cccc(Cl)c1)N1CCN(c2ccccn2)CC1	none
CC(C)(C)CNC(=O)c1cccc2c1C(=O)c1ccc(N3CCCC3)cc1S2(=O)=O	GLD-1 RNA inh 32 (no result: BCLXL inh, MEX-5 binding)
CCOC(=O)c1c(/N=C/c2cccc([N+](=O)[O-])c2O)sc(C)c1C	BCLXL inh 45
O=c1[nH]n2c(=O)c3c([nH]c2c1N=Nc1cccc(Cl)c1)CCC3	none
CN(C)c1ccc(/C=N/NC(=O)c2ccc(NC(=O)c3ccccc3)cc2)cc1	BCLXL inh 32
CCCCC1=CC2=C(c3ccco3)C(=O)C(C)(OC(=O)c3ccc(OC)cc3)C(=O)C2=CN1C1CCCC1 (stereo not given)	BCLXL inh 112, MEX-5 binding -29, GLD-1 RNA inh 92 (no result: LANA DNA inh, eLon inh, Keap1 Nrf2 FP)
Cc1ccc(S(=O)(=O)N2CCC(C(=O)N3CCCCCCC3)CC2)cc1C	none (no result: LANA DNA inh, BCLXL inh, Keap1 Nrf2 FP, MEX-5 binding, GLD-1 RNA inh)
